From PubChem BioAssay (EPA / NIEHS)
Calls of active or inactive are those of the source. How the source made its calls: active means hit-call score of the fitted dose curve at least 0.9, where 1 is the maximum; inactive means score below 0.9.

Target: Estrogen receptor (Homo sapiens) (UniProt P03372)
Experiment: OT_ERa_GFPERaERE_0480: Odyssey Thera (OT) 8-hour HeLa Transcription Induction Assay for Estrogen Receptor (AID 2283381)
Protocol: OT_ERa_GFPERaERE_0480 is a cell-based, single-readout assay that uses HeLa, a human cervix cell line, with measurements taken at 8 hours after chemical dosing in a 384-well plate.OT_ERa_GFPERaERE_0480 is one of one assay component(s) measured or calculated from the OT_ERa_GFPERaERE_0480 assay. It is designed to make measurements of fluorescent protein induction, a form of inducible reporter, as detected with optical microscopy: fluorescence microscopy signals by Microscopy technology.Data from the assay component OT_ERa_GFPERaERE_0480 was analyzed into 1 assay endpoint. This assay endpoint, OT_ERa_EREGFP_0480, was analyzed in the positive analysis fitting direction relative to DMSO as the negative control and baseline of activity. Using a type of inducible reporter, measures of receptor for gain-of-signal activity can be used to understand the reporter gene at the pathway-level as they relate to the gene ESR1. Furthermore, this assay endpoint can be referred to as a primary readout, because the performed assay has only produced 1 assay endpoint. To generalize the intended target to other relatable targets, this assay endpoint is annotated to the nuclear receptor intended target family, where the subfamily is steroidal.
All assay endpoints are quantified using high content image analysis algorithms.

Chain of Estrogen receptor (Homo sapiens) (P03372 whole entry, looked up): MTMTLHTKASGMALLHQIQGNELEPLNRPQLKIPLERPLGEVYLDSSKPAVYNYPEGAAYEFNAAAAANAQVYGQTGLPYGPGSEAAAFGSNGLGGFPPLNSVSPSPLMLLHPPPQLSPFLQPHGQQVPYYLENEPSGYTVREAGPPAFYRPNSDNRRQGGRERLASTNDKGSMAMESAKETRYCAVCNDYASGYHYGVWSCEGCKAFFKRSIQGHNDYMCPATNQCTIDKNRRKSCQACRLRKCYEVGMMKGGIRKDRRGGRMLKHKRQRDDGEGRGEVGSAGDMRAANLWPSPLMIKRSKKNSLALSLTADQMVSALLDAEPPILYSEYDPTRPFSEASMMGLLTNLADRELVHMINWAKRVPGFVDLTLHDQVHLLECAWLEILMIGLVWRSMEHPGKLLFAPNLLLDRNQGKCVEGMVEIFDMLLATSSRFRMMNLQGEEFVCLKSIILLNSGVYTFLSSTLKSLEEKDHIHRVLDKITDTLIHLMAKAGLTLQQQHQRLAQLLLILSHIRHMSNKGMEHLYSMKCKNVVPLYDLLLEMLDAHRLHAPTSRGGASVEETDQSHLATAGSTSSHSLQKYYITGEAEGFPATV

SMILES | outcome | AC50
CCCCCCCCCC(C)=O | inactive | –
O=C(O)/C=C/c1ccccc1 | – | 23.4 µM (active)
c1ccc(Nc2cccc3ccccc23)cc1 | inactive | –
CCCC(CC)c1ccccc1 (stereo not given) | inactive | –
O=C(O)C1CCC(C(=O)O)CC1 (stereo not given) | inactive | –
C[Si](C)(C)N[Si](C)(C)C | inactive | –
COc1ccc(-c2coc3cc(O)cc(O)c3c2=O)cc1 | – | 8.5 µM (active)
O=C(OCCc1ccccc1)c1ccccc1 | inactive | –
CCCCNC(=S)NCCCC | inactive | –
O=C(O)CC(C(=O)O)S(=O)(=O)O (stereo not given) | inactive | –
CCOC(=O)c1ccc(C)cc1 | inactive | –
CCCCCC[C@@H](O)C/C=C\CCCCCCCC(=O)OCC(O)CO (stereo not given in full) | inactive | –
N#Cc1ccc(C2CCCc3cncn32)cc1 (stereo not given) | – | 18.2 µM (active)
CC(C)(C)NC(=O)[C@H]1CC[C@H]2[C@@H]3CC[C@H]4NC(=O)C=C[C@]4(C)[C@H]3CC[C@]12C | inactive | –
CCCCNS(=O)(=O)c1ccccc1 | inactive | –
O=C(O)CCC(=O)O | inactive | –
O=S(=O)(O)c1ccc(N=Nc2c(O)ccc3ccccc23)cc1 | inactive | –
CCCCCCOc1ccc(N)cc1 | inactive | –
CC(=O)/C=C/C1C(C)=CCCC1(C)C (stereo not given) | inactive | –
CCCCCCO | inactive | –

SMILES | outcome | AC50
CCCCCCCCCCCC(=O)N(C)CC(=O)O | inactive | –
C=CCOC(=O)c1ccc(C(=O)OCC=C)c(C(=O)OCC=C)c1 | inactive | –
Fc1ccc(Br)cc1 | inactive | –
NC(=O)Nc1ccccc1 | inactive | –
CCCCCCCCCCCCCCCCCCOS(=O)(=O)O | inactive | –
CCCCc1ccc(Cl)cc1 | inactive | –
C1CNCCN1 | inactive | –
CC(=O)OCc1ccccc1 | inactive | –
Cc1ccc(C)c(OCCCC(C)(C)C(=O)O)c1 | inactive | –
O=C(Oc1ccccc1)c1ccccc1O | inactive | –
CC(C)(c1ccccc1)c1ccc(Nc2ccc(C(C)(C)c3ccccc3)cc2)cc1 | inactive | –
CCC1COC(=O)O1 (stereo not given) | inactive | –
CCCCC(C=O)CC (stereo not given) | inactive | –
COc1ccc(C(=O)c2ccccc2)c(O)c1 | inactive | –
O=C(O)c1cc(O)c2ccccc2c1O | – | 18.1 µM (active)
CC(CCC(=O)O)(c1ccc(O)cc1)c1ccc(O)cc1 | – | 47.1 µM (active)
CC(C)(C)C1CCC(=O)CC1 | inactive | –
CC12CCC(CC1)C(C)(C)O2 | inactive | –
Nc1ccc(C(=O)O)cc1 | inactive | –
CO[Si](C)(C)OC | inactive | –
